Measured values from PubChem BioAssay (Tox21).
Inconclusive results are not listed. Calls of active or inactive are those of the source. The call rests on the fitted dose curve.

Assay: qHTS assay to identify small molecule antagonists of the estrogen receptor alpha (ER-alpha) signaling pathway using the BG1 cell line (AID 743080);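 further: BG1 cells stimulated with 17beta-estradiol alongside compound; nearly all actives have a fitted effect of over 25% in size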
Details: BG1Luc4E2 ERE-luciferase antagonist mode, luminescence; series mostly up to 70.3 µM
Description: National Center for Advancing Translational Sciences [NCATS]
NIH Chemical Genomics Center [NCGC]
U.S. Environmental Protection Agency [EPA]
National Institutes of Environmental Health Sciences [NIEHS]
National Toxicology Program [NTP]
U.S. Food and Drug Administration [FDA]
Estrogen receptor (ER), a nuclear hormone receptor, plays an important role in development, metabolic homeostasis and reproduction. Endocrine disrupting chemicals (EDCs) and their interactions with steroid hormone receptors like ER causes disruption of normal endocrine function. Therefore, it is important to understand the effect of environmental chemicals on the ER signaling pathway. To identify ER antagonists, BG1-Luc-4E2 cell line (provided by Dr. Michael Denison from University of California) has been used to screen the Tox21 10K compound library. BG1Luc4E2 cell line endogenously expresses full-length ER-alpha and is stably transfected with a plasmid containing four estrogen responsive elements (ERE) upstream of a luciferase reporter gene.
Tox21 Assay Protocol Summary:
BG1-Luc-4E2 cells were cultured in phenol red free assay medium containing 10% charcoal stripped FBS for 5 days before the assay was performed. The cells were dispensed at 4,000 cells/4 uL of assay medium per well into white wall/solid-bottom 1536-well plates using a Multidrop Combi (ThermoFisher Scientific, Waltham, MA) dispenser. The assay plates were incubated at a 37C and 5% CO2 for 24 h, and then 23 nL of compounds dissolved in DMSO, positive controls or DMSO only was transferred to the assay plate using a Pintool station (Kalypsys, San Diego, CA), followed by addition of 1 uL of 17beta-estradiol in assay medium using a Flying Reagent Dispenser (Aurora Discovery, San Diego, CA). After the plates were incubated at 37 C and 5% CO2 for 21.5 h, 1 uL of CellTiter-Fluor reagent (Promega, Madison, WI) of measuring cytotoxicity was added using Flying Reagent Dispenser (FRD) to each well. The assay plates were incubated at 37 C and 5% CO2 for additional 30 min and the fluorescence intensity was quantified by a ViewLux plate reader (PerkinElmer, Shelton, CT). For measuring luciferase reporter gene activity, 4 uL of ONE-Glo reagent (Promega) was added to each plate using an FRD and luminescence was quantified by a ViewLux plate reader after 30 min incubation at room temperature.

| SMILES | outcome |
| --- | --- |
| Cc1c(NC(C)C)c(=O)n(-c2ccccc2)n1C | inactive |
| FC1(F)C(F)(F)C(F)(F)C2(F)C(F)(F)C(F)(F)C(F)(F)C(F)(F)C2(F)C1(F)F (stereo not given) | inactive |
| C=C1CC[C@H]2C[C@@H]1C2(C)C | inactive |
| Nc1c[n+](N2CCOCC2)no1 | inactive |
| CCn1nc(C(=O)O)c(=O)c2cc3c(cc21)OCO3 | inactive |
| CN(C)CCCSc1ccccc1NC(=O)/C=C/c1ccccc1 | inactive |
| C=C(C)C(=O)OCCCCCCCC(C)C | inactive |
| CC(C)NC(=O)NC(C)C | inactive |
| O=C(O)c1ccccc1OP(=O)(O)O | inactive |
| CCOC(=O)CCC(C)=O | inactive |
| c1cnc(N2CCN(Cc3ccc4c(c3)OCO4)CC2)nc1 | inactive |
| CCO[Si](CCC1CCC2OC2C1)(OCC)OCC (stereo not given) | inactive |
| NS(=O)(=O)c1cc2c(cc1Cl)NC(C1CC3C=CC1C3)NS2(=O)=O (stereo not given) | inactive |
| CC(C[N+](C)(C)C)OC(N)=O (stereo not given) | inactive |
| OC(CCN1CCCCC1)(c1ccccc1)C1CC2C=CC1C2 (stereo not given) | inactive |
| CC(=O)CC(C)(C)C1CCCCC1 | inactive |
| CCN1CCC[C@H]1CNC(=O)c1c(O)c(Cl)cc(Cl)c1OC | inactive |
| CCCCCSCCCCC | inactive |
| C[C@](N)(Cc1ccc(O)cc1)C(=O)O | inactive |
| CS(=O)(=O)O | inactive |

| SMILES | outcome |
| --- | --- |
| C/C=C(\C)C#N | inactive |
| CCOC(C)(C)C | inactive |
| CC(C)CCCC(C)N (stereo not given) | inactive |
| Nc1cc(=O)[nH]c(N)n1 | inactive |
| NCCCNCCSP(=O)(O)O | inactive |
| CC(=O)c1ccccc1O | inactive |
| CCN(CC)CCNC(=O)c1cc(S(C)(=O)=O)ccc1OC | inactive |
| O=C(O)COc1nn(Cc2ccccc2)c2ccccc12 | inactive |
| C=CCCCCCCCCC=O | inactive |
| O=C(O)Cc1ccc(CCNS(=O)(=O)c2ccc(Cl)cc2)cc1 | inactive |
| O=Cc1cccc([N+](=O)[O-])c1 | inactive |
| CCCCCCCCCCCCCCCCC | inactive |
| CC1(C)CO[C@@H](CC(=O)O)CN1 | inactive |
| CC(C)c1cc2c(cc1S(=O)(=O)O)[C@@]1(C)CCC[C@@](C)(C(=O)O)[C@@H]1CC2 | inactive |
| CCCCCCCCCCCC | inactive |
| N=C(N)c1ccc(OCCCOc2ccc(C(=N)N)cc2)cc1 | inactive |
| Cc1ccc(Cl)cc1Cl | inactive |
| CC(C)(C)c1nnc(NS(=O)(=O)c2ccccc2)s1 | inactive |
| CCCc1cc(C(N)=S)ccn1 | inactive |
| O=C[C@H](O)[C@@H](O)[C@H](O)[C@H](O)CO | inactive |
